Assay [1] in a line: ATG_GLI_CIS: Attagene CIS-FACTORIAL HepG2 Assay for human Zinc Finger Protein GLI1 (AID 2282945). To be noted: HepG2, Attagene cis-factorial reporter mRNA, GLI element; actives raise or lower the signal. The procedure, abridged: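 Bidirectional curve fits relative to DMSO, using reporter mRNA levels from RT-PCR plus capillary electrophoresis. Cells were HepG2 transiently carrying cis-regulated reporter constructs, harvested 24 h after dosing.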

The target in assay [2] is Bile acid receptor (Homo sapiens) (UniProt Q96RI1). Briefly: ATG_IR1_CIS: Attagene CIS-FACTORIAL HepG2 Assay for human Nuclear Receptor Subfamily 1 Group H Member 4 (NR1H4), IR1 submotif (AID 2282946). As to conditions: IR1 reporter transcription, actives raise or lower the signal. The procedure, abridged:
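Cells (human HepG2) carry transiently transfected cis-promoter reporter transcription units. Compounds are incubated 24 h, total RNA is reverse-transcribed and amplified, and labelled fragments are resolved by capillary electrophoresis. Curves use DMSO as baseline.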

Assay [3] can be described thus: ATG_GRE_CIS: Attagene CIS-FACTORIAL HepG2 Assay for human Glucocorticoid Response Elements (GRE) (AID 2282947). As to conditions: HepG2 GRE cis-reporter, Attagene multiplex mRNA; actives raise or lower the signal. The procedure, abridged: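 Transient MRTU transfection of human HepG2 liver cells; cis-regulated reporters report endogenous factors. 24 h dosing → RNA isolation → RT-PCR → 6-FAM primer extension → HpaI cut → CE fragment analysis. Bidirectional fit, DMSO negative control.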

Assay [4] in a line: ATG_ISRE_CIS: Attagene CIS-FACTORIAL HepG2 Assay for human Interferon Regulatory Factor 1 (IRF1) binding to an Interferon-Stimulated Response Element (ISRE) (AID 2282948). As to conditions: HepG2 ISRE cis-reporter (Attagene), mRNA transcription readout; actives raise or lower the signal. An outline of the steps: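 Quantitation relies on labelled RT-PCR fragments separated by capillary electrophoresis. Human HepG2 cells bearing cis-promoter reporter constructs were treated 24 h; DMSO served as baseline for bidirectional fitting.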

The nature of assay [5]: ATG_M_32_CIS: Attagene CIS-FACTORIAL HepG2 Assay for M32 Transcription Factor (Internal Marker) (AID 2282949).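 Also: background control marker of the multiplexed CIS panel rather than a real target.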 To be noted: HepG2 Attagene cis-factorial M32 reporter, mRNA; actives raise or lower the signal. An outline of the steps:
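HepG2 cells transiently transfected with multiplexed cis-regulated reporter units, dosed 24 h. Reporter mRNA quantified by RT-PCR, 6-FAM labelling, HpaI digestion and capillary electrophoresis; bidirectional fit vs DMSO.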

Assay [6] in a line: ATG_M_06_CIS: Attagene CIS-FACTORIAL HepG2 Assay for M06 Transcription Factor (Internal Marker) (AID 2282950). To be noted: HepG2 Attagene CIS-FACTORIAL M06 internal marker reporter; actives raise or lower the signal. An outline of the steps:
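Fluorescence-labelled RT-PCR products from cis-promoter reporter units, cut with HpaI and resolved by capillary electrophoresis, give the signal. Cells are human HepG2, dosed for 24 h. Serves as background control, fitted relative to DMSO.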

Assay [7] concerns the target Hepatocyte nuclear factor 6 (Homo sapiens) (UniProt Q9UBC0). Briefly: ATG_HNF6_CIS: Attagene CIS-FACTORIAL HepG2 Assay for human Hepatocyte Nuclear Factor 6 (HNF6) (AID 2282952). As to conditions: HepG2 Attagene cis-factorial HNF6 reporter transcription; actives raise or lower the signal. An outline of the steps: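 Reporter mRNA induction or loss in HepG2 after 24 h exposure; transient cis-MRTU transfection; fragments quantified by capillary electrophoresis; bidirectional analysis, DMSO as negative control.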

Assay [8] deals with Heat shock factor protein 1 (Homo sapiens) (UniProt Q00613). Briefly: ATG_HSE_CIS: Attagene CIS-FACTORIAL HepG2 Assay for human Heat Shock Transcription Factor 1 (HSE) (AID 2282953). To be noted: HepG2 HSE cis-reporter, Attagene RNA transcription; actives raise or lower the signal. The procedure, abridged: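 After a 24 h incubation with test chemical, transfected HepG2 cells were harvested for RNA; reporter transcripts were measured by RT-PCR and capillary electrophoresis. Values reflect gain or loss of signal relative to DMSO.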

Assay [9] can be described thus: ATG_MRE_CIS: Attagene CIS-FACTORIAL HepG2 Assay for human Metal Responsive Element (MRE) (AID 2282954). To be noted: HepG2 MRE cis-reporter transcription, Attagene multiplex; actives raise or lower the signal. The procedure, abridged: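 Transient MRTU transfection of HepG2 (FuGene 6); 24 h dosing; total RNA → oligo(dT) RT, PCR, 6-FAM primer extension, HpaI cut, CE. Bidirectional fit vs DMSO.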

The target in assay [10] is Hypoxia-inducible factor 1-alpha (Homo sapiens) (UniProt Q16665). Briefly: ATG_HIF1a_CIS: Attagene CIS-FACTORIAL HepG2 Assay for human Hypoxia Inducible Factor 1 (HIF1A) (AID 2282951). To be noted: HepG2 Attagene cis-factorial HIF1a reporter transcription; actives raise or lower the signal. The procedure, abridged: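 RT-PCR/capillary electrophoresis fluorescence readout of reporter transcripts from endogenous-TF-driven cis elements in transfected HepG2 cells, 24 h exposure; activity fitted in both directions against DMSO controls.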

The source made the active and inactive calls. The calls were made as follows: active = hit-call score of the fitted dose curve at least 0.9, where 1 is the maximum; inactive = score below 0.9.

The values below come from PubChem BioAssay (EPA / NIEHS).

What is called AC50 is the midpoint of the concentration-response curve, whichever way the signal moves.

Bile acid receptor (Homo sapiens), sequence (Q96RI1 whole entry, looked up, the tested form may be a part): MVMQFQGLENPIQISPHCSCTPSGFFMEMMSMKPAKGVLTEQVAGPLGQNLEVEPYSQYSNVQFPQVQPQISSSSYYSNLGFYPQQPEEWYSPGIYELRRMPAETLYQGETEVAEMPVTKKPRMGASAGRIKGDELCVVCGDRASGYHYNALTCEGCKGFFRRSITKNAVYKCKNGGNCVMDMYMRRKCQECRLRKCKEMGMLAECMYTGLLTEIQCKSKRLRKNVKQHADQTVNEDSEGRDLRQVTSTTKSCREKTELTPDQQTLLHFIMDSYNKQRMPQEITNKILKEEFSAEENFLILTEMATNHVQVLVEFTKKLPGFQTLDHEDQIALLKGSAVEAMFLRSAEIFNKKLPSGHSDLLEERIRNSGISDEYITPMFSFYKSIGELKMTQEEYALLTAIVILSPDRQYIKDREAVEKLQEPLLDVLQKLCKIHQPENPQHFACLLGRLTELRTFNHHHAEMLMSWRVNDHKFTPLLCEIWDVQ
Heat shock factor protein 1 (Homo sapiens), sequence (Q00613 whole entry, looked up): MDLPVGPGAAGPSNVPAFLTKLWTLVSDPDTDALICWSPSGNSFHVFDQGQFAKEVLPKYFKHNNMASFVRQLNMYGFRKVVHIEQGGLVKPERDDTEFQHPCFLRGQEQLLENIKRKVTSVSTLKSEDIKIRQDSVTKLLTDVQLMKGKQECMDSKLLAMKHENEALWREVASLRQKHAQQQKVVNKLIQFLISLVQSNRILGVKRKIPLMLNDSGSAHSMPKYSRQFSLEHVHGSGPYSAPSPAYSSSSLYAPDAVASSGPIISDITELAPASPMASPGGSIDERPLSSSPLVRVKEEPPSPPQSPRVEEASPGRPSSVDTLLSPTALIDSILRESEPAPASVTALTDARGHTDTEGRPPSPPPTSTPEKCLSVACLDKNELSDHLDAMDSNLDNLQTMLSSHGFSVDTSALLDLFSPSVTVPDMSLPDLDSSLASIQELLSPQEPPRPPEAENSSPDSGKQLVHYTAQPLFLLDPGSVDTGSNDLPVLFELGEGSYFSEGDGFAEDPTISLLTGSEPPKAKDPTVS
Hepatocyte nuclear factor 6 (Homo sapiens), sequence (Q9UBC0 whole entry, looked up, the tested form may be a part): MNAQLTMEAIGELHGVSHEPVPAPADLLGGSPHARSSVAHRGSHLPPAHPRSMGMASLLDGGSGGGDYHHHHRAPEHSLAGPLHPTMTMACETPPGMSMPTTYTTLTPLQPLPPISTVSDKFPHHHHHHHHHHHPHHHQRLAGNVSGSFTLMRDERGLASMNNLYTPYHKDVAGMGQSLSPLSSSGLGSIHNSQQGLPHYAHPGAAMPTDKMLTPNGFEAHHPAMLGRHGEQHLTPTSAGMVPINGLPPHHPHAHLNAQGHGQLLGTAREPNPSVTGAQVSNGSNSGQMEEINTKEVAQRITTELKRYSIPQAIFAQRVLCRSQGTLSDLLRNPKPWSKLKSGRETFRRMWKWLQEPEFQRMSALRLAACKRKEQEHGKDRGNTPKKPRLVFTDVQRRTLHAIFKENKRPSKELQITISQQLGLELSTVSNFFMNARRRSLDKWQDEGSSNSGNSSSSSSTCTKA
Hypoxia-inducible factor 1-alpha (Homo sapiens), sequence (Q16665 whole entry, looked up): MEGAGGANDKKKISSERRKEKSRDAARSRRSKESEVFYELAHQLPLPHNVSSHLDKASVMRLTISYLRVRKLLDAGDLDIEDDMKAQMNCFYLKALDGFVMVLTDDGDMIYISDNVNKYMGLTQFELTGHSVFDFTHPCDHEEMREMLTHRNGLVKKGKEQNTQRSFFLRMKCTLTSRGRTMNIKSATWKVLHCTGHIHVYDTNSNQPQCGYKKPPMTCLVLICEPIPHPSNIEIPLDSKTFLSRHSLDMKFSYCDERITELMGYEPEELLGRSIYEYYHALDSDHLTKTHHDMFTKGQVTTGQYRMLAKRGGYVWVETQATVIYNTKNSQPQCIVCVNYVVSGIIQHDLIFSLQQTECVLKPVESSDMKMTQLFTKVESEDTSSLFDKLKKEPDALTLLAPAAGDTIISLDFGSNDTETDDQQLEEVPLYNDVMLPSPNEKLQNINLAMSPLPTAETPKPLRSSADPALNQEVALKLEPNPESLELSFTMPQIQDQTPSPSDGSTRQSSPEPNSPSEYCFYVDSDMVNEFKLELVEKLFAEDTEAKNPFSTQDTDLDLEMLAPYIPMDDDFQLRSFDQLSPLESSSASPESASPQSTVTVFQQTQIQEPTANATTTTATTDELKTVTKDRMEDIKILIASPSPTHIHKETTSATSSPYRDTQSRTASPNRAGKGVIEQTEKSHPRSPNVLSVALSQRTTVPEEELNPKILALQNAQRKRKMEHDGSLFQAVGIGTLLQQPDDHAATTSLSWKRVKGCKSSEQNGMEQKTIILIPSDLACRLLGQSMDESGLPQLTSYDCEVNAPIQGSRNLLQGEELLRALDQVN

For `C=C(C)C(=O)OCC1CO1` (stereo unspecified), the molecule was called inactive in assay [1], in assay [2], in [3], in assay [4], in [5] and in assay [6]. The molecule was classed as inactive in assay [7], in assay [8] and in assay [9].

For the molecule `CC(C)(C)c1ccc(O)cc1`, the molecule was called inactive in assay [1], in assay [4], in [5], in assay [6] and in assay [8]. Besides, the AC50 in assay [10] was 76.7 µM (active); in [9] it was 164 µM (active).

As to `Nc1ccc(Sc2ccc(N)cc2)cc1`, the call in [1], in [2], in [3], in assay [4], in assay [5] and in [6] was inactive. For the same molecule, the outcome in [7] and in assay [8] was inactive. Further, the concentration at half-maximal activity (AC50) in [9] was 77.3 µM (active).

As to `c1ccc2c(c1)Nc1ccccc1S2`, the call in assay [1], in assay [4], in [5], in assay [6], in assay [7] and in [9] was inactive.

As to `O=P(OCC(Br)CBr)(OCC(Br)CBr)OCC(Br)CBr` (stereo unspecified), the molecule was classed as inactive in assay [1], in assay [2], in assay [3], in assay [5], in assay [6] and in assay [7]. The AC50 in assay [4] is 10.3 µM (active); in [9] it was 24.9 µM (active).

Regarding `O=c1ssc(Cl)c1Cl`, the AC50 in [1] is 59.1 µM (active); in [2], 58.3 µM (active); in assay [4], 48.6 µM (active); in assay [9], 49.6 µM (active). Also, the molecule was classed as inactive in [3], in assay [5], in assay [6] and in assay [7].

For `CN(C)C(=O)Cl`, the call in assay [1], in [3], in [4], in assay [5], in [6] and in [10] was inactive. The outcome in assay [7] and in assay [9] was inactive.

Take `Nc1ccc(Cl)cc1`: the result in assay [1], in [3], in assay [4], in assay [5], in assay [6] and in [10] was inactive. The result in assay [7], in [8] and in [9] was inactive.

Consider `Cc1ccc(O)cc1C`, for which the result in assay [1], in assay [4], in assay [5], in assay [6], in assay [10] and in assay [9] was inactive.

Take `Nc1cc2c3c(c1)C(c1ccccc1)=N[C@@H](NC(=O)c1cccnc1)C(=O)N3CC2`: the call in assay [1], in [3], in [4], in assay [5], in assay [6] and in [10] was inactive. Also, in assay [7], the outcome was inactive. For the same molecule, the AC50 in assay [9] is 71.5 µM (active).

`O=[N+]([O-])c1ccccc1`: the molecule was called inactive in assay [1], in [3], in assay [4], in assay [5], in assay [6] and in [10]. Besides, the molecule was called inactive in assay [7] and in assay [9].

With `c1cc2c3c(cccc3c1)CC2`, the molecule was called inactive in assay [1], in assay [3], in [4], in [5], in assay [6] and in assay [7]. Further, the call in [9] was inactive.

As to `CSC(C)(C)C=NO`, the outcome in assay [1], in assay [3], in assay [4], in [5], in assay [6] and in [7] was inactive. In assay [9], the molecule was classed as inactive.

Take `Clc1ccc(Oc2ccccc2)cc1`: the result in [1], in assay [2], in [3], in assay [4], in [5] and in assay [6] was inactive. In addition, the molecule was called inactive in assay [7], in assay [8] and in assay [9].

For the molecule `c1ccc(OP(Oc2ccccc2)Oc2ccccc2)cc1`, the molecule was classed as inactive in assay [1], in [3], in assay [4], in assay [5], in assay [6] and in [10]. Also, the outcome in assay [7] and in [9] was inactive.

Take `CCC1(c2ccccc2)C(=O)N=C(O)NC1=O` (stereo unspecified): the call in assay [1], in assay [4], in assay [5], in assay [6], in assay [10] and in [7] was inactive. Moreover, the result in assay [8] and in assay [9] was inactive.

Turning to `Cc1cccc(N)c1`, the call in assay [1], in assay [4], in assay [5], in assay [6], in assay [7] and in [9] was inactive.

`CCOP(=S)(OCC)SCSCC`: the outcome in assay [1], in assay [2], in [3], in assay [4], in assay [5] and in [6] was inactive. Moreover, in assay [7], the call was inactive. Also, the AC50 in [9] was 151 µM (active).

For `CCOC(=O)c1ccccc1C(=O)OCC`, the outcome in assay [1], in assay [3], in [4], in [5], in [6] and in assay [7] was inactive. The result in [8] and in assay [9] was inactive.

Turning to `O=C(O)CF`, the call in [1], in assay [4], in assay [5], in [6], in assay [10] and in [7] was inactive. In assay [9], the call was inactive.

Regarding `O=P1(N(CCCl)CCCl)NCCCO1` (stereo unspecified), the call in assay [1], in assay [2], in assay [3], in assay [4], in assay [5] and in assay [6] was inactive. In addition, the result in [7] and in assay [9] was inactive.

Consider `CCOS(=O)(=O)OCC`, for which the molecule was called inactive in assay [1], in assay [3], in assay [4], in assay [5], in assay [6] and in [7]. Besides, in assay [9], the molecule was classed as inactive.

Regarding `CCCCCCCc1ccc(O)cc1`, the call in [1], in assay [3], in [4], in assay [5], in assay [6] and in assay [7] was inactive. Further, the call in assay [8] and in assay [9] was inactive.

As for `[N-]=[N+]=[N-]`, the molecule was classed as inactive in assay [1], in assay [3], in assay [4], in [5], in assay [6] and in assay [10]. The outcome in assay [7], in assay [8] and in assay [9] was inactive.

On to `OCC1CO1` (stereo unspecified), for which the call in assay [1], in assay [2], in [3], in assay [4], in assay [5] and in [6] was inactive. For the same molecule, the result in assay [7] and in assay [9] was inactive.

With `CCOC(=O)c1ccccc1N`, the outcome in [1], in assay [2], in assay [3], in assay [4], in [5] and in assay [6] was inactive. For the same molecule, the molecule was classed as inactive in [7] and in assay [9].

Regarding `CC(O)C(F)(F)C(F)(F)F` (stereo unspecified), the molecule was classed as inactive in [1], in assay [2], in assay [3], in [4], in [5] and in assay [6]. Moreover, the outcome in [7] and in assay [9] was inactive.

As to `COCCOCCO`, the molecule was called inactive in assay [1], in assay [4], in assay [5], in [6], in assay [10] and in assay [7]. The molecule was called inactive in [9].

`O=C(O)C(Cl)Cl`: the molecule was called inactive in assay [1], in assay [3], in assay [4], in [5], in [6] and in assay [7]. Also, the outcome in [9] was inactive.

Turning to `ClC(Cl)c1ccccc1`, the result in assay [1], in assay [3], in [4], in [5], in [6] and in [10] was inactive. For the same molecule, the call in [7], in assay [8] and in [9] was inactive.

With `CCCCc1ccccc1`, the molecule was classed as inactive in [1], in [2], in assay [3], in [4], in assay [5] and in assay [6]. The call in [7] and in [9] was inactive.
